14 compounds from the supplement of paper PMC6522484 can be followed below.

± gives the standard deviation of the averaged measurements.

Assay [1] deals with DLD1. Description: cell viability (CellTiter-Glo) relative to plate median (fraction of plate median); higher = more viable cells. The conditions noted are these: 5 µM; treatment time 24 h; reporter: 7TFP. In a few lines:
(§1)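 Colorectal cancer lines with stably integrated lentiviral TCF/Wnt firefly luciferase reporters received library compounds at a final 5 µM, 24 h after seeding into 384-well plates, for a 24 h exposure. Reported figures are plate-median-normalised firefly luciferase or CellTiterGlo luminescence per well. They average two independent replicates.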
On the technique in general: In ATP-based viability assays light output follows the ATP content of the culture.

Another assay deals with HCT116. The description is as above. The conditions noted are these: 5 µM; treatment time 24 h; reporter: TCF4/Wnt. In a few lines: as §1
In assay [2] the test system is SW480. The assay is described as above. The following applies: 5 µM; treatment time 24 h; reporter: 7TFP. In a few lines:
as §1

For assay [3], the system named is DLD1. Briefly: TCF/Wnt firefly luciferase reporter signal relative to plate median (fraction of plate median); higher = higher Wnt reporter signal. The conditions noted are these: 5 µM; treatment time 24 h; reporter: 7TFP. In a few lines:
as §1

The subject of assay [4] is SW480. The assay is described as above. The conditions noted are these: 5 µM; treatment time 24 h; reporter: 7TFP. In a few lines:
as §1

Consider `CC1C=CC=CCCC=CC=CC=CC=CC(OC2OC(C)C(O)C(N)C2O)CC2OC(O)(CC(O)C(O)CCC(O)CC(O)CC(O)CC(=O)OC(C)C(C)C1O)CC(O)C2C(=O)O` (stereo not given), for which the cell viability amounted to 0.932 ± 0.04 with DLD1 [1], 0.906 ± 0.023 in the assay on HCT116 and 0.973 ± 0.031 in the assay with SW480 [2]. The figures for the “TCF/Wnt firefly luciferase reporter signal” value in the assay with DLD1 [3] and with SW480 [4] were 0.874 ± 0.0014 and 0.762 ± 0.0092, respectively.

Take `C[C@H](N)[C@H](O)c1ccc(O)c(O)c1`: the cell viability was 0.971 ± 0.042 in the assay on DLD1 [1], 1.05 ± 0.057 in the assay with HCT116 and 1.09 ± 0.17 in the assay on SW480 [2]. Besides, the results for the “TCF/Wnt firefly luciferase reporter signal” value in the assay with DLD1 [3] and in the assay with SW480 [4] were 1.004 ± 0.0085 and 0.9685 ± 0.0078, respectively.

On to `COc1cc2c(cc1OC)[C@@]13CCN4CC5=CCO[C@H]6CC(=O)N2[C@H]1[C@H]6[C@H]5C[C@H]43`, for which the cell viability in the assay on DLD1 [1] was found to be 1.06 ± 0.05; with HCT116 it was 1 ± 0.097; in the assay on SW480 [2] it was 1.04 ± 0.035. Also, the “TCF/Wnt firefly luciferase reporter signal” value in the assay with DLD1 [3] worked out at 0.876 ± 0.096; in the assay with SW480 [4], 0.974 ± 0.031.

As to `COS(C)(=O)=O`, the cell viability in the assay on DLD1 [1] came out at 1.07 ± 0.071; with HCT116 it was 0.901 ± 0.021; with SW480 [2], 1.015 ± 0.0071. In addition, the “TCF/Wnt firefly luciferase reporter signal” value in the assay on DLD1 [3] was 0.98 ± 0.14; in the assay on SW480 [4] it was 0.958 ± 0.074.

In the case of `CC(=O)[O][Hg][c]1ccccc1`, the values for the cell viability in the assay on DLD1 [1], with HCT116 and in the assay with SW480 [2] were 0.0442 ± 0.012, 0.0479 ± 0.031 and 0.0258 ± 0.0048, respectively. The “TCF/Wnt firefly luciferase reporter signal” value was 0.0227 ± 0.0033 with DLD1 [3] and 0.0222 ± 0.0026 with SW480 [4].

Consider `O=[N+]([O-])c1ccc(O)c([N+](=O)[O-])c1`, for which the cell viability in the assay on DLD1 [1] amounted to 0.981 ± 0.042; with HCT116, 0.953 ± 0.034; with SW480 [2], 0.905 ± 0.098. The “TCF/Wnt firefly luciferase reporter signal” value with DLD1 [3] amounted to 0.966 ± 0.13; with SW480 [4], 1.03 ± 0.035.

As for `O=C1CCC[C@@H]2[C@H]3C[C@@H](CN12)[C@@H]1CCCCN1C3.[O-][Cl+3]([O-])([O-])O`, the cell viability was found to be 1.01 ± 0.024 in the assay with DLD1 [1], 0.956 ± 0.053 in the assay with HCT116 and 0.976 ± 0.021 in the assay on SW480 [2]. The “TCF/Wnt firefly luciferase reporter signal” value in the assay on DLD1 [3] came to 0.922 ± 0.022; with SW480 [4] it was 0.97 ± 0.018.

Consider `NCCCNCCSP(=O)(O)O`, for which the cell viability turned out to be 1.02 ± 0.14 in the assay with DLD1 [1], 1.08 ± 0.071 in the assay with HCT116 and 1.06 ± 0.021 in the assay on SW480 [2]. In addition, the entries for the “TCF/Wnt firefly luciferase reporter signal” value in the assay with DLD1 [3] and in the assay on SW480 [4] were 1.1 ± 0.028 and 1.05 ± 0.035, respectively.

For `CN(C)C(=S)SSC(=S)N(C)C`, the cell viability in the assay with DLD1 [1] is 0.722 ± 0.25; in the assay on HCT116, 0.363 ± 0.021; with SW480 [2] it was 0.997 ± 0.033. In addition, the “TCF/Wnt firefly luciferase reporter signal” value stood at 0.686 ± 0.13 in the assay with DLD1 [3] and 0.508 ± 0.12 in the assay on SW480 [4].

With `CC(C)C[C@H]1C(=O)N2CCC[C@H]2[C@]2(O)O[C@](NC(=O)[C@@H]3C=C4c5cccc6[nH]c(Br)c(c56)C[C@H]4N(C)C3)(C(C)C)C(=O)N12`, the cell viability in the assay with DLD1 [1] stood at 1.05 ± 0.014; with HCT116 it was 0.974 ± 0.08; with SW480 [2], 1.07 ± 0.014. Also, the “TCF/Wnt firefly luciferase reporter signal” value was determined as 0.985 ± 0.021 in the assay on DLD1 [3] and 0.931 ± 0.052 in the assay with SW480 [4].

Regarding `COc1ccc(C[C@H]2NC[C@H](O)[C@H]2OC(C)=O)cc1`, the cell viability worked out at 0.831 ± 0.052 with DLD1 [1], 0.513 ± 0.065 in the assay with HCT116 and 1.06 ± 0.042 in the assay with SW480 [2]. Moreover, the results for the “TCF/Wnt firefly luciferase reporter signal” value in the assay with DLD1 [3] and with SW480 [4] were 0.248 ± 0.011 and 0.357 ± 0.036, respectively.

As for `c1ccc2c(c1)sc1ccccc12`, the cell viability is 1 ± 0.026 with DLD1 [1], 0.97 ± 0.11 in the assay with HCT116 and 1.01 ± 0.049 in the assay on SW480 [2]. Further, the “TCF/Wnt firefly luciferase reporter signal” value in the assay with DLD1 [3] was 0.867 ± 0.033; with SW480 [4] it was 0.935 ± 0.036.

`COc1cc2c(cc1OC)[C@H](C)NCC2`: the cell viability in the assay on DLD1 [1] was 0.962 ± 0.044; in the assay with HCT116, 0.96 ± 0.13; with SW480 [2], 0.9455 ± 0.00071. Besides, the results for the “TCF/Wnt firefly luciferase reporter signal” value in the assay with DLD1 [3] and with SW480 [4] were 1.06 ± 0.085 and 1.07 ± 0.014, respectively.

With `COc1cc2c(cc1OC)[C@@H]1C(=O)c3ccc4c(c3O[C@@H]1CO2)CC(C(C)C)O4` (stereo not given in full), the cell viability turned out to be 0.963 ± 0.11 in the assay on DLD1 [1], 0.685 ± 0.14 in the assay with HCT116 and 0.9715 ± 0.0092 with SW480 [2]. Besides, the “TCF/Wnt firefly luciferase reporter signal” value with DLD1 [3] was found to be 0.84 ± 0.0042; in the assay on SW480 [4], 0.842.
